Screening data from PubChem BioAssay.
Sampled rows, rich in hits. Any-hit rate of the full collection: about 1.5%.
Bcl-xL primary: blocks human Bcl-xL binding to Bim BH3 peptide. GST-Bcl-xL / FITC-Bim BH3 peptide fluorescence polarization. hit rate 0.7% among 320,000. Q07817. inhibition, % at 10.9 µM. AID 2129;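 active means inhibition above the mean of all tested compounds plus 3 SD, cutoff set per campaign, cut at about 30% in these data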;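 further: 0% = DMSO wells and 100% = unlabeled Bim-BH3 peptide competitor; inhibitors lower millipolarization by displacing the labeled peptide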
Target sequence (Q07817 whole entry, looked up): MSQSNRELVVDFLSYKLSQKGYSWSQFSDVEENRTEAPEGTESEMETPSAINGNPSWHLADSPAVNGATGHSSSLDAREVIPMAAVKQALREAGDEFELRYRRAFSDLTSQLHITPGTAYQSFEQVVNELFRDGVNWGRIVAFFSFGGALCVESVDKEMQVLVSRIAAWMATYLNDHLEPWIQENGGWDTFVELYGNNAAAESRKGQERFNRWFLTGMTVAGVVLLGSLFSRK
MEX-5 binding: C. elegans MEX-5 TCR-2 RNA binding activity; AID 1832; MEX-5/FITC-TCR2 RNA binding, fluorescence polarization; active compounds read low; activity score (negative = inhibition of binding), % at 10 µM; hit rate 0.38% among 300,000; Q9XUB2;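 active means inhibition past about -25% in most replicates, and total fluorescence under double the plate's negative control median, limit read from the data; inconclusive means replicates evenly split on the limit, or fluorescence at least double controls; inactive means too little inhibition in most replicates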;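 further: 0% = DMSO and -100% = 5 µM competing unlabeled TCR2 RNA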
MCL1-BIM inh: MCL1-BIM-BH3 interaction inhibition (human). GST-MCL1 / FITC-Bim-BH3 fluorescence polarization. inhibition, % at 10.9 µM. hit rate 0.68% among 320,000;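 active means inhibition above the mean inhibition of all tested compounds plus 3 SD, set per campaign, cut at about 40% in these data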;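 further: 0% = DMSO wells and 100% = unlabeled Bim-BH3 peptide control; higher means more loss of mP so more displacement of Bim peptide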
Target sequence (Q07820 whole entry, looked up): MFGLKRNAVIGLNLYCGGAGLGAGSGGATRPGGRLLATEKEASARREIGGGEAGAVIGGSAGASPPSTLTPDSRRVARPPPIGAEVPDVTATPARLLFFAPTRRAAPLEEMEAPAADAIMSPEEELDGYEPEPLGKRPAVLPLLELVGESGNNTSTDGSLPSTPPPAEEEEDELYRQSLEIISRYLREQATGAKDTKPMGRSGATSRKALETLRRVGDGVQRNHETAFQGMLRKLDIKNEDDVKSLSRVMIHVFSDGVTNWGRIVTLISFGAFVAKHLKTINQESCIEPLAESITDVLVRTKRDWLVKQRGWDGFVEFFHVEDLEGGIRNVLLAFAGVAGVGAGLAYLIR
eLon inh: inhibitors of E. coli Lon protease; purified E. coli Lon protease, fluorescence polarization; inhibition, % at 7.94 µM; hit rate 0.42% among 360,000; AID 602123; in the data active means inhibition above about 13%, passing the limit was not always enough;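 further: 0% = enzyme with probe and DMSO and 100% = no enzyme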
GLD-1 RNA inh: GLD-1-TGE RNA interaction inhibition (C. elegans) | AID 2280 | Q17339 | inhibition, % at 5.96 µM | purified GLD-1 + fluorescein TGE RNA, fluorescence polarization | hit rate 0.44% among 320,000;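 active means percent inhibition above a per-plate cutoff, the plate mean of test compounds plus 3 SD, cut at about 30% in these data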;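 further: 0% = DMSO wells with GLD-1 and probe and 100% = wells lacking GLD-1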
EBV gp42 inh: inhibitors of Epstein-Barr virus glycoprotein 42; hit rate 0.42% among 220,000; inhibition, % (tested at 21.74 µM); Fluorescence polarization binding assay, mP read-out; in the data active means inhibition above about 50%
Bcl-xL conf: counter-screen for MCL1 inhibitors: confirmation of human Bcl-xL inhibitors. shares compounds with MCL1-BIM inh. GST-Bcl-xL / FITC-Bim BH3 peptide FP binding. inhibition, % at 10.9 µM. hit rate 54% among 1,700;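 active means inhibition above a cutoff equal to the mean inhibition of all tested compounds plus 3 SD, cut at about 30% in these data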;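 further: 0% = DMSO wells and 100% = unlabeled Bim BH3 control peptide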
MCL1 inh confirm: MCL1-BIM-BH3 interaction inhibition, confirmation | GST-MCL1 / FITC-Bim-BH3 fluorescence polarization | shares compounds with MCL1-BIM inh | AID 2168 | inhibition, % at 10.9 µM | hit rate 61% among 1,700;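 active means inhibition above the average of all tested compounds plus 3 SD, cut at about 40% in these data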;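 further: 0% = DMSO wells and 100% = unlabeled Bim-BH3 control peptide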
* = called active by the depositor; ? = inconclusive; . = no result given; + = active, no number.

SMILES	Bcl-xL primary	MEX-5 binding	MCL1-BIM inh	eLon inh	GLD-1 RNA inh	EBV gp42 inh	Bcl-xL conf	MCL1 inh confirm
C[C@H](CO)N1C[C@H](C)[C@@H](CN(C)S(=O)(=O)c2cccs2)Oc2c(NS(=O)(=O)c3cn(C)cn3)cccc2C1=O	.	.	.	3	8	.	.	.
O=C1C2C(C(=O)N1Cc1ccco1)C1C=CC2C12CC2 (configuration not stated)	1	1	-6	-2	-3	-2	.	.
Cc1onc(-c2ccccc2)c1C(=O)Nc1nncs1	2	-1	7	3	-3	.	.	.
CN1CCN(C2=C(Cl)C(=O)C(c3cnc(N4CCCCC4)s3)=C(Cl)C2=O)CC1	77*	-71*	93*	8	27	-7	72*	92*
COc1cccc2c(N/N=C/c3ccc(O)c(O)c3)cc(C)nc12	19	-6	41*	10	7	.	51*	73*
COC(=O)\C(C(C)=O)=C(/C=C/C=C/C=C/N(C)C)N(C)C	28	.	50*	2	19	-101	15	-3
COc1cccc(-n2c(SCc3cc(=O)oc4cc(O)c(O)cc34)nc3ccccc3c2=O)c1	13	0	51*	-4	9	25	21	63*
O=C(CN1CCCCCC1)N/N=C/c1ccc(Cl)c(Cl)c1	0	-1	2	-2	1	10	.	.
CC(C)(C)OC(=O)NCCCCC1=CC2=CC(=O)C(C)(OC(=O)c3cnc4ccccc4n3)C(=O)C2=CO1 (configuration not stated)	59*	-28*	58*	.	89*	.	39*	52*
COc1ccc(NC(=O)CN(C)C(=O)c2cccc(-n3cccc3)c2)cc1	9	-1	48*	-5	1	.	4	27
Cc1cccc(CC2CC(=O)N(c3ccc(C)cc3Br)C2=O)c1 (configuration not stated)	0	-2	5	0	-2	.	.	.
Cc1cc(C)n2c(=O)c3ccc(Cl)cc3nc2c1C#N	21	-3	51*	0	7	-5	6	-1
O=C(Nc1cccc(Cl)c1)Nc1ccccc1-n1ccnc1	4	1	7	6	6	1	.	.
O=C(CCCN1C(=O)/C(=C/c2ccco2)SC1=S)Nc1ccccc1C(=O)O	40*	-17	83*	-8	-1	-12	39*	73*
CCN(CC)C(=O)[C@H]1C[C@H](CC(=O)NC/C=C(\C)CCC=C(C)C)C(=O)N2CCc3c([nH]c4cc(CCC(=O)N(C)C)ccc34)[C@]12C	.	.	.	8	.	.	.	.
COC(=O)CCC(=O)OC1(C)C(=O)C=C2C=C3CCCN3C=C2C1=O (configuration not stated)	22	-6	48*	-2	12	11	33*	32
COC(=O)c1[nH]c2ccccc2c1NC(=O)/C=C/c1ccc2c(c1)OCO2	1	1	4	-23	-1	-25	.	.
O=C(NC(c1ccc(Cl)cc1)c1cnccn1)C1CCN(CCCOc2ccccc2)CC1 (configuration not stated)	.	.	.	6	.	.	.	.
CC(C)(CNC(=O)c1ccc(S(=O)(=O)Nc2ccc(Cl)cc2)cc1)N1CCOCC1	6	.	7	4	3	.	.	.
Cc1cc(C)c2c(c1)NC(C(=O)O)C1CC=CC21 (configuration not stated)	69*	-38*	115*	-11	3	.	45*	92*
CC(=O)Nc1sc(C)c(C)c1C(=O)OCC(=O)NCc1ccc(F)cc1	1	.	2	-3	-3	.	.	.
Cc1cc2c(cc1[N+](=O)[O-])NC(CNC(C)C)CC2 (configuration not stated)	98*	0	96*	0	51*	-18	5	4
Cc1ccc(Cl)cc1NC(=O)c1ccccc1OCC(=O)N1CCOCC1	-4	0	63*	5	7	.	7	13
NC(=O)COc1ccc(-n2cnnn2)cc1	6	-1	30	1	-2	28	.	.
CCCc1cc(=O)[nH]c(SCC(=O)NC(=O)NC2CCCC2)n1	2	.	1	2	6	.	.	.
SMILES	Bcl-xL primary	MEX-5 binding	MCL1-BIM inh	eLon inh	GLD-1 RNA inh	EBV gp42 inh	Bcl-xL conf	MCL1 inh confirm
CCCc1nc(SC2CCCC2)c2c(=O)n(C)c(=O)n(C)c2n1	1	-2	+	5	3	-18	4	5
Cn1c(N)c(C(=O)CSc2nc(C3CC3)n(-c3ccccc3)n2)c(=O)[nH]c1=O	10	.	69*	1	-4	.	-12	-14
O=C(NC1CCCC1)c1ccc2nc(-c3ccco3)c(-c3ccco3)nc2c1	41*	.	64*	7	9	21	40*	76*
N#C/C(=C\c1ccco1)c1nc2ccccc2s1	79*	-10	75*	-54	55*	1	15	16
COc1cc2cc(CN(Cc3nnnn3Cc3ccco3)C3CCCCC3)c(=O)[nH]c2cc1OC	47*	-10	60*	4	30	-1	24	20
COc1ccccc1C(=O)NC(=O)COC(=O)c1cc[n+]([O-])cc1	-3	-3	-9	-6	6	.	.	.
COc1cc2c(cc1[N+](=O)[O-])-c1ccc([N+](=O)[O-])cc1C2=NO	.	.	.	-17	.	.	.	.
CCOC(=O)C(C(=O)OCC)c1cc(Br)c2noc3c2c1C(=O)c1ccccc1-3	176*	-32*	196*	-7	171*	133*	145*	148*
COc1ccc(OCc2nnc(SCC(=O)NCc3ccco3)o2)cc1	5	-1	-2	4	6	-15	.	.
CCc1sc(C(=O)Nc2cc(S(=O)(=O)N3CCOCC3)ccc2OC)cc1C	0	.	-7	4	6	.	.	.
OC(c1ccc(F)cc1)c1nc(-c2cncnc2)cs1 (configuration not stated)	.	.	.	-2	.	.	.	.
COc1ccc(OC)c(/C=C2\N=C(c3ccccc3)OC2=O)c1	-23	1	-47	5	-6	.	.	.
COc1ccc(N/C(=C(/C(Cl)=C(Cl)Cl)[N+](=O)[O-])n2nnc3ccccc32)cc1OC	97*	-7	104*	.	37*	12	30	21
Oc1ccc(/C=N/Nc2ccnc3cc(Cl)ccc23)c(O)c1O	19	0	54*	-27	-14	.	33*	38
COc1ccc(CN2CCN(c3ccccc3OC)CC2)c(OC)c1	1	0	2	1	-2	.	.	.
Cc1noc(C)c1NC(=O)N(C)C[C@@H]1OCc2cn(nn2)CCCC(=O)N([C@H](C)CO)C[C@H]1C	.	.	.	-12	.	.	.	.
COc1ccc(-c2cn(Cc3ccc(C(N)=O)cc3)c(CCN)n2)cc1	-1	.	3	-2	3	.	.	.
CCCn1c(=O)c2ccccc2n2c(SCc3cc(=O)oc4ccc5ccccc5c34)nnc12	35*	0	40*	-7	31*	-17	18	27
